Sampled rows, rich in hits. Any-hit rate of the full collection: about 0.2%.
PDI turbidity – inhibitors of human protein disulfide isomerase | 350,000 compounds, 0.052% hits | AID 588391 | P07237 | inhibition, % at 10 µM | PDI insulin aggregation turbidity, A650, 90 min;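 active = mean inhibition across replicates of 30% or more, whatever share of single replicates reach that level; inconclusive = mean inhibition below 30% while every single replicate reaches 30%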
CaV13 ICDI inh – Disruptors of the CACNA1D IQ motif to Ca2+-dependent inactivation inhibitor domain association, primary screening, Förster resonance energy transfer in intact living … | 340,000 compounds, 0.098% hits | HEK cells, CFP/YFP FRET ICDI-IQ, plate reader, 10 min; percent FRET-ratio fall versus neutral wells | AID 743397 | inhibition, % at 12.3 µM;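 active = mean replicate inhibition of at least 30% and at least 1% of replicates passing that level; inconclusive = only one of the two criteria is met; inactive = neither criterion is met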;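 also: 0% = median of the neutral control wells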
PvdQ inh – blocks Pseudomonas aeruginosa PvdQ acylase activity. purified PvdQ acylase, fluorescence plate reader. inhibition, % at 10 µM. 340,000 compounds, 0.063% hits; in the data active = inhibition above about 30%, passing the limit was not always enough; inconclusive = no clear call, values can overlap the other calls;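 also: 0% = vehicle neutral wells and 100% = reference inhibitor wells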
ERp5 inh – ERp5 (human) disulfide isomerase inhibition. Q15084. ERp5 insulin aggregation, absorbance 650 nm, 90 min. inhibition, % at 9.99 µM. 350,000 compounds, 0.05% hits. AID 651711;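 active = mean replicate inhibition above about 25%, with every replicate also reaching it, limit read from the data, passing the limit was not always enough; inconclusive = only one of those two criteria met; inactive = neither criterion met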
Target sequence (Q15084 whole entry, looked up): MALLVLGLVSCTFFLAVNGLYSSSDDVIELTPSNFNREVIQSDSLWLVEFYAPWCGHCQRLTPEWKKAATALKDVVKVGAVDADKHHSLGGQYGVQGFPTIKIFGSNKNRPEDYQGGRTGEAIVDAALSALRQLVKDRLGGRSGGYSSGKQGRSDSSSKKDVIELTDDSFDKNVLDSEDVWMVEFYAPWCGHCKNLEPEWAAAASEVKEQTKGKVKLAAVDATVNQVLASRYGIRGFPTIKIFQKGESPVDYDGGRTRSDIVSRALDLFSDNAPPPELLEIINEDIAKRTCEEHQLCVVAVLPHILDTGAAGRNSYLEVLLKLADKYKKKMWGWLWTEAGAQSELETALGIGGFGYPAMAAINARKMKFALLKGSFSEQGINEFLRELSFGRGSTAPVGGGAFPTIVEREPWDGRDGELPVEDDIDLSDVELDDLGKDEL
* hit, by the source's call; ? = inconclusive; . = not tested or not shown; + = active, no number.

SMILES	PDI turbidity	CaV13 ICDI inh	PvdQ inh	ERp5 inh
C[C@@H]1CN([C@H](C)CO)C(=O)c2cc(NC(=O)CCN3CCOCC3)ccc2O[C@@H]1CN(C)S(C)(=O)=O	.	.	.	-3
O=C(Cn1ccc([N+](=O)[O-])n1)N1CCCCCC1	6	115*	-16	-2
C[C@H](CO)N1C[C@H](C)[C@H](CN(C)Cc2cncnc2)Oc2ncc(-c3cccc(C#N)c3)cc2C1=O	.	.	.	52*
Cc1ccc(S(=O)(=O)N(C)C[C@@H]2Oc3ccc(NC(=O)Nc4c(C)noc4C)cc3CC(=O)N([C@@H](C)CO)C[C@@H]2C)cc1	.	.	.	0
COc1ccccc1-c1cnc2c(c1)C(=O)N([C@@H](C)CO)C[C@H](C)[C@@H](CN(C)C(=O)CN(C)C)O2	.	.	.	-3
C/C(CCC(C)C)=N\NS(=O)(=O)c1ccc(C)c([N+](=O)[O-])c1	-5	-5	-5	5
Nc1c(C(=O)NCc2ccccc2)c2nc3ccccc3nc2n1CCCN1CCOCC1	-2	76*	-7	4
O=C1C=C(c2cc(F)ccc2F)C[C@@H](c2ccc(F)cc2)C1	-4	-5	64*	1
Cc1ccc(S[C@@H](CCN2CC[C@H](C)CCC2=O)c2ccccc2)cc1	0	-5	-18	4
Cc1noc(C)c1NC(=O)Nc1ccc2c(c1)C(=O)N([C@H](C)CO)C[C@@H](C)[C@@H](CN(C)C(=O)Nc1ccc(F)cc1)O2	.	.	.	51*
O=C(Nc1ccc(-c2ccco2)cc1)C1CCCN(Cc2ccco2)C1 (centres undefined)	13	37*	.	-1
COCC(=O)N(C)C[C@H]1Oc2cc(C#CC(C)(C)O)ccc2S(=O)(=O)N([C@H](C)CO)C[C@H]1C	.	.	.	73*
COC(=O)c1ccc(OC(=O)c2ccco2)cc1	0	-5	81*	.
CC(C)CC#Cc1cnc2c(c1)C(=O)N([C@H](C)CO)C[C@H](C)[C@H](CN(C)Cc1ccccc1C(=O)O)O2	.	.	.	37*
CCOc1c(Cl)cc(CNc2ccc(N3CCCC3)cc2)cc1OC	-9	1	-17	3
C[C@@H]1CN([C@@H](C)CO)C(=O)Cc2cc(NC(=O)c3ccncc3)ccc2O[C@@H]1CN(C)S(=O)(=O)c1cn(C)cn1	.	.	.	2
Cc1c(O)ccc2c(CN3CCN(CCO)CC3)cc(=O)oc12	53*	-3	-3	.
C[C@H](CO)N1C[C@H](C)[C@H](CN(C)C(=O)Cc2cccnc2)Oc2ncc(C#CC3(O)CCCC3)cc2C1=O	.	.	.	-1
N#CC1(NC(=O)CSc2nnc(COc3ccccc3F)n2N)CCCCC1	3	-6	3	-8
O=c1oc2c(O)cccc2cc1-c1nc2ccccc2[nH]1	18	34*	-2	1
CCN1CCC(N2CCN(c3ccccc3OC)CC2)CC1	8	9	4	4
COC(=O)C[C@H]1CC[C@H]2[C@H](COc3ccc(NC(=O)Nc4cccc(C)c4)cc3C(=O)N2C)O1	.	.	.	-2
O=C(Nc1ncc([N+](=O)[O-])s1)c1cccc([N+](=O)[O-])c1	2	-21	39*	3
CC(=O)N1CCN(CC(=O)Nc2ccccc2Sc2ccc(Cl)cc2)CC1	8	-3	-13	0
Nc1ccc(C(=O)NN2C(=O)[C@H](Cl)C2c2ccc(Cl)cc2)cc1 (some centres undefined)	56*	-5	-7	3
SMILES	PDI turbidity	CaV13 ICDI inh	PvdQ inh	ERp5 inh
CN1C(=O)NC(c2ccccc2)C2=C1CN(c1cccc(C(F)(F)F)c1)C2=O (centres undefined)	31*	-4	2	.
C/C=C/c1cnc2c(c1)C(=O)N([C@H](C)CO)C[C@@H](C)[C@@H](CN(C)Cc1cncnc1)O2	.	.	.	0
COc1cc(C2C3=C(CC(C)(C)CC3=O)N(C)C3=C2C(=O)CC(C)(C)C3)cc(Br)c1O	0	35*	-6	1
CCC(C)NC(=S)N1CCN(Cc2ccc3c(c2)OCO3)CC1 (centres undefined)	-1	133*	-7	2
CC(=O)Nc1ccc2c(c1)C(=O)N(C)[C@@H]1CC[C@@H](CC(=O)NCC3CC3)O[C@H]1CO2	.	.	.	71*
COc1cc(C(c2c(C(=O)O)[nH]c3ccccc23)c2c(C(=O)O)[nH]c3ccccc23)ccc1OCc1ccccc1	-5	103*	-14	0
CCOC(=O)C1CCN(C(=O)C2CCN(C(=O)c3ccc([N+](=O)[O-])cc3)CC2)CC1	-3	.	-2	.
Cc1cccn2c(=O)c3cc(C(=O)NCC4CCCO4)c(=N)n(CC4CCCO4)c3nc12 (centres undefined)	5	58*	-38	-4
O=C(C1CCCCC1)N1CC[C@@H]2[C@H]1c1cc(Br)ccc1N[C@@H]2CO	.	.	.	3
Brc1cccc(CNCc2ccncc2)c1	-3	-11	-4	1
COc1ccc(NC(=O)N(C)C[C@@H]2OCCCC[C@@H](C)Oc3ccc(NC(=O)CCC(F)(F)F)cc3C(=O)N([C@H](C)CO)C[C@@H]2C)cc1	.	.	.	-5
C[C@@H]1CN([C@H](C)CO)C(=O)c2c(c3ccccc3n2C)-c2ccccc2CO[C@@H]1CN(C)C(=O)Nc1ccnc(N2CCOCC2)c1	.	.	.	1
O=C(NCCc1ccccc1)[C@H]1[C@H](CO)[C@H]2Cn3c(cccc3=O)[C@H]2N1Cc1cccnc1	.	.	.	-3
O=C(C[C@H]1C[C@@H]2c3cc(NC(=O)C4CCOCC4)ccc3O[C@@H]2[C@@H](CO)O1)NCC(F)(F)F	.	.	.	2
O=C(NC1CCCC1)[C@@H]1[C@@H](CO)[C@@H]2Cn3c(ccc(-c4cccnc4)c3=O)[C@H]1N2CC1CC1	.	.	.	28*
CN1CCN(C(=O)C[C@@H]2C=C[C@@H](NS(=O)(=O)c3cccc(F)c3)[C@H](CO)O2)CC1	.	.	.	0
O=C(C[C@@H]1C[C@H]2c3cc(NC(=O)C4CCC4)ccc3O[C@H]2[C@@H](CO)O1)NCC(F)(F)F	.	.	.	77*
CCOC(=O)c1cc2c(=O)n3ccccc3nc2n(C(C)C)c1=NC(=O)c1ccco1	1	+	-13	-1
CS(=O)(=O)Nc1ccc2c(c1)[C@@H]1C[C@H](CC(=O)O)O[C@@H](CO)[C@@H]1O2	.	.	.	-6
CCCn1nc(NC(=O)c2cccs2)c2cc3cc(OC)ccc3nc21	0	.	2	.
CCCCC(=O)OC1CCC2C3CCc4cc(O)ccc4C3CCC12C (centres undefined)	71*	-6	-5	1
Cc1c(O)ccc2c(CC(=O)N[C@@H](Cc3c[nH]c4ccccc34)C(=O)O)cc(=O)oc12	60*	-3	-4	1
CC(=O)c1ccc(OCc2cc(C(=O)N3CCCCC3c3cccnc3)no2)cc1 (centres undefined)	33*	-6	-11	10
C[C@@H]1CN([C@@H](C)CO)C(=O)c2cc(C#CC3CCCCC3)cnc2O[C@H]1CN(C)S(=O)(=O)c1ccc(F)cc1	.	.	.	10
CCCCn1nc(NC(=O)c2cccs2)c2cc3cc(OC)ccc3nc21	7	54*	-12	.
